# From PubChem BioAssay (NCATS)
# Inconclusive results are not listed. Unmarked numbers belong to inactive results. Activity calls are given as the source filed them. Calls follow the shape of the dose curve; as a rule, active = well fitted cell-killing curve with a large enough effect; inconclusive = small, poorly fitted or top-dose-only effect; inactive = no such curve, though single readings can be large or run the other way.
# Assay: qHTS of pediatric cancer cell lines to identify multiple opportunities for drug repurposing: Primary screen for A673 cells (AID 1347092); also: nearly all actives have a fitted effect of over 45% in size
# Details: A673 Ewing sarcoma viability, CellTiter-Glo ATP luminescence, 48 h; series mostly up to 46 µM; activity change, negative = cytotoxic: at the top concentration
# Description: Drug repurposing or repositioning has been offered as a strategy for drug development in oncology programs. This approach has special potential for childhood cancers and other rare or orphan diseases, where the expected return on new drug development has been a disincentive to pharmaceuticals. […] In this project we exploit the poly-pharmacology of drugs to discover new indications via phenotypic screening of a panel of 19 well-characterized cell lines derived from solid tumors seen in children and adolescents. The goal is to identify approved drugs with previously unrecognized anticancer properties that has the potential to reveal new mechanisms and biological processes involved in carcinogenesis or drug resistance. We employed a titration-based paradigm (quantitative high-throughput screening or qHTS), where all compounds were tested at multiple concentrations for their effect on cell viability. Concentration-response curves (CRCs) were derived directly from the primary screen, and both potency and efficacy values were used to identify compounds with robust bioactivity profiles. We screened the NIH Chemical Genomics Center (NCGC) Pharmaceutical Collection (NPC) and Mechanism Interrogation Plate (MIPE) small molecule collections of approved and investigational compounds against these cell lines; and measured metabolically active cells after 48 hours of compound treatment as a proxy for cell viability. […] Assay Submitter: Nathalia J. Martinez, National Center for Advancing Translational Sciences, National Institutes of Health, Rockville, MD, USA; email: natalia.martinez@nih.gov. Shen, M et al. Quantitative high-throughput phenotypic screening of pediatric cancer cell lines identifies multiple opportunities for drug repurposing. Oncotarget 2017 Dec 19;9(4):4758-4772. PMID 29435139.
# The cells were obtained from University of North Carolina (UNC), Pediatric Preclinical Testing Program (PPT), and Coriell Institute (CI). qHTS cell viability assay: Cells were assayed in growth media at a density of 500-1,000 cells/well. Five microliters of cells were dispensed into 1,536-well, white, solid-bottom, TC-treated plates (Greiner Bio One) using a multidrop dispenser and incubated at 37 degrees C, 5% CO2, under a humidified atmosphere for 5 hours. Twenty-three nanoliters of compounds and controls (neutral control DMSO or positive control bortezomib at final concentration of 2.3 uM) were subsequently transferred by Kalypsys pintool. For primary screens, the MIPE collection was tested at 11-point dilutions (final concentrations range from 0.78 nM to 46 µM) and the NPC collection at 8-point dilutions (final concentrations range from 0.59 nM to 46 µM). Compounds tested in follow-up screens were assayed at 11-point dilutions. Cells were incubated for 48 hours, followed by addition of 3 uL of CellTiter-Glo (Promega). After a 15min incubation at room temperature, samples were analyzed for luminescence intensity using a ViewLux High-throughput CCD imager equipped with clear filters.
# % is scaled to controls: 0 for no effect and ±100 for the full control effect; potency is read from the fitted curve at half-maximal effect.
Structure (SMILES),Potency,"activity change, negative = cytotoxic"
CC(C)c1cc(C(=O)N2Cc3ccc(CN4CCN(C)CC4)cc3C2)c(O)cc1O,0.296 µM (active),–
CN[C@H]1CCc2cc(OC)c(OC)c(OC)c2-c2ccc(OC)c(=O)cc21,0.0012 µM (active),–
CN(C1CCc2c(c3ccccc3n2CC(=O)O)C1)S(=O)(=O)c1ccc(F)cc1 (stereo not given),0.935 µM (active),–
NC(=O)Nc1cc(-c2cccc(F)c2)sc1C(=O)N[C@H]1CCCNC1,0.187 µM (active),–
O=C(C=Cc1cccc(S(=O)(=O)Nc2ccccc2)c1)NO,4.29 µM (active),–
CC(O)C1C(=O)N2C(C(=O)O)=C(SC3CNC(C(=O)N(C)C)C3)C(C)C12 (stereo not given),–,-13.2%
Cc1cnc(-c2cnc(NCCNc3ccc(C#N)cn3)nc2-c2ccc(Cl)cc2Cl)[nH]1,1.87 µM (active),–
CN(c1ncccc1CNc1nc(Nc2ccc3c(c2)CC(=O)N3)ncc1C(F)(F)F)S(C)(=O)=O,4.69 µM (active),–
COCCn1c2c([n+](Cc3cnccn3)c1C)C(=O)c1ccccc1C2=O,0.0059 µM (active),–
CC(C)[C@H](C(=O)Nc1ccc(C(=O)NO)cc1)c1ccccc1,1.18 µM (active),–
CC(C)CC(=O)Nc1n[nH]c2c1CN(C(=O)C1CCN(C)CC1)C2(C)C,0.187 µM (active),–
Cc1cc(Nc2cc(N3CCN(C)CC3)nc(Sc3ccc(NC(=O)C4CC4)cc3)n2)n[nH]1,11.8 µM (active),–
NC1(Cc2ccc(Cl)cc2)CCN(c2ncnc3[nH]ccc23)CC1,14.8 µM (active),–
Cc1cc(Nc2cc(CN3CCOCC3)c3nc(C)c(Cc4ccc(Cl)cc4F)n3n2)n[nH]1,5.9 µM (active),–
O=C(CCCCCCNC(=O)c1cnc(N(c2ccccc2)c2ccccc2)nc1)NO,9.35 µM (active),–
Nc1ccc(S(=O)(=O)Nc2ncccn2)cc1,–,-14.9%
O=C(O)CO.[NH2-].[NH2-].[Pt+2],–,-0.472%
CC(C)c1cc(-c2n[nH]c(=O)n2-c2ccc3c(ccn3C)c2)c(O)cc1O,0.118 µM (active),–
CC[C@H](CO)Nc1nc(NCc2ccccc2)c2ncn(C(C)C)c2n1,18.7 µM (active),–
COc1cc(OC2CCN(C)CC2)ccc1Nc1ncc2c(n1)n(C1CCCC1)c(=O)n2C,14.8 µM (active),–

Structure (SMILES),Potency,"activity change, negative = cytotoxic"
OCCCNc1cc(-c2ccnc(Nc3cccc(Cl)c3)n2)ccn1,0.0469 µM (active),–
CCC1=C[C@@H]2CN(C1)Cc1c([nH]c3ccccc13)[C@@](C(=O)OC)(c1cc3c(cc1OC)N(C)[C@@H]1[C@@](O)(C(=O)OC)[C@H](OC(C)=O)[C@]4(CC)C=CCN5CC[C@]31[C@@H]54)C2,0.0093 µM (active),–
C1=CCOCc2cc(ccc2OCCN2CCCC2)Nc2nccc(n2)-c2cccc(c2)OCC1,2.35 µM (active),–
CNC(=O)c1nn(C)c2c1C(C)(C)Cc1cnc(Nc3ccc(N4CCN(C)CC4)cc3)nc1-2,2.96 µM (active),–
Cn1c2ccccc2c2c3c(c4c5ccccc5n(CCC#N)c4c21)CNC3=O,0.935 µM (active),–
CCCCN1CCC(CNC(=O)c2c3n(c4ccccc24)CCCO3)CC1,1.48 µM (active),–
CC1(C)CCC(c2ccc(Cl)cc2)=C(CN2CCN(c3ccc(C(=O)NS(=O)(=O)c4ccc(N[C@H](CCN5CCOCC5)CSc5ccccc5)c(S(=O)(=O)C(F)(F)F)c4)cc3)CC2)C1,4.69 µM (active),–
Cc1ccc(C(=O)Nc2cccc(C(F)(F)F)c2)cc1-c1ccc2nc(NCCN3CCOCC3)ncc2c1,4.69 µM (active),–
COc1cc(C)c(Sc2cnc(NC(=O)c3ccc(CNC(C)C(C)C)cc3)s2)cc1C(=O)N1CCN(C(C)=O)CC1 (stereo not given),9.35 µM (active),–
Nc1ccn([C@@H]2CS[C@H](CO)O2)c(=O)n1,–,-12.4% [at 92.7 µM]
COC(=O)c1ccc2c(C(=Nc3ccc(N(C)C(=O)CN4CCN(C)CC4)cc3)c3ccccc3)c(O)[nH]c2c1,0.296 µM (active),–
COC(=O)[C@]12CCC(C)(C)C[C@@H]1[C@@H]1C(=O)C=C3[C@@]4(C)C=C(C#N)C(=O)C(C)(C)[C@@H]4CC[C@@]3(C)[C@]1(C)CC2,0.372 µM (active),–
N#Cc1c(O)c2c(-c3ccc(-c4ccccc4O)cc3)csc2[nH]c1=O,–,4.49%
CC(C)(C)c1cnc(CSc2cnc(NC(=O)C3CCNCC3)s2)o1,0.0469 µM (active),–
Cc1ccc(NC(=O)C2(c3ccc4c(c3)OC(F)(F)O4)CC2)nc1-c1cccc(C(=O)O)c1,0.059 µM (active),–
Cc1ccc2nc(NC(=O)CSc3nc4c(c(=O)n3-c3ccccc3)SCC4)sc2c1,14.8 µM (active),–
C=C1C(=CC=C2CCC[C@]3(C)[C@@H]([C@H](C)C=C[C@H](C)C(C)C)CC[C@@H]23)C[C@@H](O)C[C@@H]1O,0.469 µM (active),–
O=C(Nc1cc(C(F)(F)F)cc(C(F)(F)F)c1)c1cc(Cl)ccc1O,4.69 µM (active),–
COc1cc2c(NC3CCN(C(C)C)CC3)nc(C3CCCCC3)nc2cc1OCCCN1CCCC1,5.9 µM (active),–
Cc1nc2ccc(CN(C)c3ccc(C(=O)N[C@@H](CCC(=O)O)C(=O)O)s3)cc2c(=O)[nH]1,0.059 µM (active),–
